Results published in the supplement of paper PMC8728848.
Shown is part of a subset that was picked to be rich in the strongest signals.

Tests used:
Test in all cases: glycan array binding signal (z-score within array); higher = stronger binding
Settings in all cases: glycan notation: IUPAC condensed, linker removed
Fuc(a1-2)Gal(b1-3)GlcNAc = molecular target: Fuc(a1-2)Gal(b1-3)GlcNAc
Outline: (§1)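 Glycan array data were curated from 3228 arrays in the Consortium for Functional Glycomics database and kept only where the protein sequence was available. Glycan names were converted to IUPAC-condensed notation, and columns mapping to the same glycan were averaged. The binding signal is a within-array Z-score, averaged across arrays of the same protein sequence at different concentrations or buffers and across linkers. Negative Z-scores can be read as non-binding.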

[1] = molecular target: Fuc(a1-2)Gal(b1-3)GlcNAc(b1-2)Man(a1-3)[Fuc(a1-2)Gal(b1-3)GlcNAc(b1-2)Man(a1-6)]Man(b1-4)GlcNAc(b1-4)[Fuc(a1-6)]GlcNAc
Outline: as §1

[2] = molecular target: Fuc(a1-2)Gal(b1-4)GlcNAc(b1-2)Man
Outline: as §1

[3] = molecular target: Fuc(a1-2)Gal(b1-4)[Fuc(a1-3)]GlcNAc
Outline: as §1

[4] = molecular target: Fuc(a1-2)[Gal(a1-3)]Gal(b1-4)GlcNAc(b1-2)Man
Outline: as §1

[5] = molecular target: Fuc(a1-2)[GalNAc(a1-4)]Gal(b1-4)GlcNAc
Outline: as §1

[6] = molecular target: Gal(a1-3)Gal(b1-4)[Fuc(a1-3)]GlcNAc
Outline: as §1

[7] = molecular target: Gal(b1-3)GlcNAc(b1-2)[Gal(b1-3)GlcNAc(b1-6)]Man(a1-6)[Gal(b1-3)GlcNAc(b1-2)Man(a1-3)]Man(b1-4)GlcNAc(b1-4)GlcNAc
Outline: as §1

[8] = molecular target: Gal(b1-3)GlcNAc(b1-3)Gal(b1-4)Glc
Outline: as §1

[9] = molecular target: Gal(b1-3)GlcNAc(b1-3)GalNAc
Outline: as §1

[10] = molecular target: Gal(b1-3)GlcNAc(b1-6)GalNAc
Outline: as §1

[11] = molecular target: Gal(b1-3)[Neu5Ac(b2-6)]GalNAc
Outline: as §1

[12] = molecular target: Gal(b1-4)GlcNAc(b1-2)Man(a1-3)[Gal(b1-4)GlcNAc(b1-2)Man(a1-6)]Man(b1-4)GlcNAc(b1-4)GlcNAc
Outline: as §1

[13] = molecular target: Gal(b1-4)GlcNAc(b1-2)Man(a1-3)[Gal(b1-4)GlcNAc(b1-2)Man(a1-6)]Man(b1-4)GlcNAc(b1-4)[Fuc(a1-6)]GlcNAc
Outline: as §1

[14] = molecular target: Gal(b1-4)GlcNAc(b1-2)Man(a1-3)[GlcNAc(b1-2)Man(a1-6)]Man(b1-4)GlcNAc(b1-4)GlcNAc
Outline: as §1

[15] = molecular target: Gal(b1-4)GlcNAc(b1-2)Man(a1-3)[GlcNAc(b1-4)][Gal(b1-4)GlcNAc(b1-2)Man(a1-6)]Man(b1-4)GlcNAc(b1-4)GlcNAc
Outline: as §1

[16] = molecular target: Gal(b1-4)GlcNAc(b1-2)Man(a1-6)[GlcNAc(b1-2)Man(a1-3)]Man(b1-4)GlcNAc(b1-4)GlcNAc
Outline: as §1

[17] = molecular target: Gal(b1-4)GlcNAc(b1-3)Gal(b1-4)GlcNAc(b1-3)Gal(b1-4)GlcNAc(b1-3)Gal(b1-4)GlcNAc(b1-2)Man(a1-3)[Gal(b1-4)GlcNAc(b1-3)Gal(b1-4)GlcNAc(b1-3)Gal(b1-4)GlcNAc(b1-3)Gal(b1-4)GlcNAc(b1-2)Man(a1-6)]Man(b1-4)GlcNAc(b1-4)GlcNAc
Outline: as §1

Gal(b1-6)Gal = molecular target: Gal(b1-6)Gal
Outline: as §1

[18] = molecular target: Gal3S(b1-4)[Fuc(a1-3)]GlcNAc6S
Outline: as §1

GalNAc(b1-3)Gal = molecular target: GalNAc(b1-3)Gal
Outline: as §1

GalNAc3S(b1-4)GlcNAc3S = molecular target: GalNAc3S(b1-4)GlcNAc3S
Outline: as §1

[19] = molecular target: GlcNAc(a1-4)Gal(b1-4)GlcNAc(b1-3)Gal(b1-4)GlcNAc(b1-3)Gal(b1-4)GlcNAc
Outline: as §1

[20] = molecular target: GlcNAc(b1-2)Man(a1-3)[GlcNAc(b1-2)Man(a1-6)]Man(b1-4)GlcNAc(b1-4)[Fuc(a1-6)]GlcNAc
Outline: as §1

B1: PVL (Psathyrella velutina), Q309D1_9AGAR (protein)
chain: MSVVVISQALPVPTRIPGVADLVGFGNGGVYIIRNSLLIQVVKVINNFGYDAGGWRVEKHVRLLADTTGDNQPDVVGFGENGVWISTNNGNNTFVDPPKMVLANFAYAAGGWRVEKHIRFMADLRKTGRADIVGFGDGGIYISRNNGGGQFAPAQLALNNFGYAQGWRLDRHLRFLADVTGDGLLDVVGFGENQVYIARNSGNGTFQPAQAVVNNFCIGAGGWTISAHPRVVADLTGDRKADILGFGVAGVYTSLNNGNGTFGAVNLVLKDFGVNSGWRVEKHVRCVSSLTNKKVGDIIGFGDAGVYVALNNGNGTFGPVKRVIDNFGYNQGWRVDKHPRFVVDLTGDGCADIVGFGENSVWACMNKGDGTFGPIMKLIDDMTVSKGWTLQKTVRYAANLYL
glycan array binding signal (z-score) (Fuc(a1-2)Gal(b1-3)GlcNAc): -0.372 | glycan array binding signal (z-score) [1]: -0.362 | glycan array binding signal (z-score) [2]: -0.366 | glycan array binding signal (z-score) [3]: -0.367 | glycan array binding signal (z-score) [4]: -0.372 | glycan array binding signal (z-score) [5]: -0.335 | glycan array binding signal (z-score) [6]: -0.368 | glycan array binding signal (z-score) [7]: -0.349 | glycan array binding signal (z-score) [8]: -0.359 | glycan array binding signal (z-score) [9]: -0.36 | glycan array binding signal (z-score) [10]: -0.364 | glycan array binding signal (z-score) [11]: -0.366 | glycan array binding signal (z-score) [12]: -0.369 | glycan array binding signal (z-score) [13]: -0.555 | glycan array binding signal (z-score) [14]: 0.543 | glycan array binding signal (z-score) [15]: -0.369 | glycan array binding signal (z-score) [16]: 0.45 | glycan array binding signal (z-score) [17]: 0.956 | glycan array binding signal (z-score) (Gal(b1-6)Gal): -0.37 | glycan array binding signal (z-score) [18]: -0.344 | glycan array binding signal (z-score) (GalNAc(b1-3)Gal): -0.243 | glycan array binding signal (z-score) (GalNAc3S(b1-4)GlcNAc3S): -0.369 | glycan array binding signal (z-score) [19]: 4.19 | glycan array binding signal (z-score) [20]: 0.519
